# In article PMC7862700, “An all-to-all approach to the identification of sequence-specific readers for epigenetic DNA modifications on cytosine”:
# Assays:
# Assay in all cases: DAPPL (digital affinity profiling via proximity ligation, sequencing); 10 mM Tris-HCl pH 7.5, 50 mM NaCl, 1 mM DTT, 4% glycerol, room temperature, 30 min; GST-TFs on glutathione beads, 16-mer random dsDNA library, 0.1% formaldehyde crosslink after washing; high values mean tight binding
# [1] = molecular target: T1, FLI1 (Homo sapiens, UniProt Q01543 1-452); settings: protein: recombinant; tags: N-terminal GST; dsDNA, one strand shown
# T1 sequence: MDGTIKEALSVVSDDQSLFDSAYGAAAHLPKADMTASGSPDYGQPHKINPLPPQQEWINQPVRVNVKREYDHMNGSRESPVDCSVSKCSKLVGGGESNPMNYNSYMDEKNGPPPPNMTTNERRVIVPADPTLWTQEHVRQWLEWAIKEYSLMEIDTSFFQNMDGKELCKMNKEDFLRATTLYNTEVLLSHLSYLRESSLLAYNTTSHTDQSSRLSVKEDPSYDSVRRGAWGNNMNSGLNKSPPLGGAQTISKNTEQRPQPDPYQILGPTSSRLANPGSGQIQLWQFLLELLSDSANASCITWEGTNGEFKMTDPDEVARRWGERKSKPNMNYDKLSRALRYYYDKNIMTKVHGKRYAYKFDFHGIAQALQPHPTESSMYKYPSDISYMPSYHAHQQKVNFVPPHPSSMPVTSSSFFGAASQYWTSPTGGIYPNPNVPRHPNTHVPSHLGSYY
# Method in brief: (§1)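 A tag-only sample was pooled with DNA-barcoded human transcription factors that had been expressed in yeast as GST fusions and captured on glutathione beads. The pools were incubated for 30 min at room temperature with 200 nmole of a random double-stranded 16-mer DNA library in Tris/NaCl/DTT/glycerol buffer, then washed, crosslinked with 0.1% formaldehyde, proximity-ligated (BsaI/T4 ligase, 1 h, 37 °C), PCR-amplified and sequenced on an Illumina NextSeq500. Binding signal is each hexamer's read frequency for a factor divided by its frequency for the tag-only sample.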
# [2] = molecular target: T2, ELK1 (Homo sapiens, UniProt P19419 1-428); settings: protein: recombinant; tags: N-terminal GST; dsDNA, one strand shown
# T2 sequence: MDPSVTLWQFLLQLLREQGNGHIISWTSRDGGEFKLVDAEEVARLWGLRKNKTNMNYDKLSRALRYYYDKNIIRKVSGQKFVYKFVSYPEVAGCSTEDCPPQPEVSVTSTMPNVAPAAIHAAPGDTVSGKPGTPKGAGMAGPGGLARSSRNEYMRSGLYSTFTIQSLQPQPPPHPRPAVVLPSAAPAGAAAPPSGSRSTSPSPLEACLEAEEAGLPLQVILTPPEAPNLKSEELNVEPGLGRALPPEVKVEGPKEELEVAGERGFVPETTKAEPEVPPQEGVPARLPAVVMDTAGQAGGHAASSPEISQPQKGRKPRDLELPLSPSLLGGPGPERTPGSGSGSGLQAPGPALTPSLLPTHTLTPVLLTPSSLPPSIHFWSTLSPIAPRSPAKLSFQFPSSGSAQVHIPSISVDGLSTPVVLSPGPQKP
# Method in brief: as §1
# [3] = molecular target: T3, GABPA (Homo sapiens, UniProt Q06546 1-454); settings: protein: recombinant; tags: N-terminal GST; dsDNA, one strand shown
# T3 sequence: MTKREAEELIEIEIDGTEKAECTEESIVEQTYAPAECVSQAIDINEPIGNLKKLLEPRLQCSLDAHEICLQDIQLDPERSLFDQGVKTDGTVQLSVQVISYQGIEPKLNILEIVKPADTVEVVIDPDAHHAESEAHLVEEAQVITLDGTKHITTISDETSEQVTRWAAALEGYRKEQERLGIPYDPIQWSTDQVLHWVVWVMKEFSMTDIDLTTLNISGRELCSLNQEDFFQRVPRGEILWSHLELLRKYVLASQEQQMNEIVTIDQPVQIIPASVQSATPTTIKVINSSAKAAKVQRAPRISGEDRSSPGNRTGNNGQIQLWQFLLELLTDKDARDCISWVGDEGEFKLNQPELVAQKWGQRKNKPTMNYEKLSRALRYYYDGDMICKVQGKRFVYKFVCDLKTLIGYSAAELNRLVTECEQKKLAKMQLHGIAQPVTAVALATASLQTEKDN
# Method in brief: as §1
# [4] = molecular target: T4, ERG (Homo sapiens, UniProt P11308 1-479); settings: protein: recombinant; tags: N-terminal GST; dsDNA, one strand shown
# T4 sequence: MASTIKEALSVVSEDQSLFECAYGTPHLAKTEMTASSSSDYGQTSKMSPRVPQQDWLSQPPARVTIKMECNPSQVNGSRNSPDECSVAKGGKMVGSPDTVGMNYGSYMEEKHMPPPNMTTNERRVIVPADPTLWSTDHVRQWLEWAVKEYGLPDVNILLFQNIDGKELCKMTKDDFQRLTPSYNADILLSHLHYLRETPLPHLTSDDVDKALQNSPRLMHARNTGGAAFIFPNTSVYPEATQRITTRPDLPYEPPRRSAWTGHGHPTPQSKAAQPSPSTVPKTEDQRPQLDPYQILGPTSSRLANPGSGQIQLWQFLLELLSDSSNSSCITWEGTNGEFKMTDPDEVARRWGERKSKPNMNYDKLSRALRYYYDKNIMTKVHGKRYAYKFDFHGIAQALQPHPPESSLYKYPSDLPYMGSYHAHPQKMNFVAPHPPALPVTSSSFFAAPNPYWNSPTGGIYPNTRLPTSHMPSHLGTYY
# Method in brief: as §1
# [5] = molecular target: ELF1 (Homo sapiens, UniProt P32519 1-619); settings: protein: recombinant; tags: N-terminal GST; dsDNA, one strand shown
# Method in brief: as §1
# [6] = molecular target: T5, EHF (Homo sapiens, UniProt Q9NZC4 1-300); settings: protein: recombinant; tags: N-terminal GST; dsDNA, one strand shown
# T5 sequence: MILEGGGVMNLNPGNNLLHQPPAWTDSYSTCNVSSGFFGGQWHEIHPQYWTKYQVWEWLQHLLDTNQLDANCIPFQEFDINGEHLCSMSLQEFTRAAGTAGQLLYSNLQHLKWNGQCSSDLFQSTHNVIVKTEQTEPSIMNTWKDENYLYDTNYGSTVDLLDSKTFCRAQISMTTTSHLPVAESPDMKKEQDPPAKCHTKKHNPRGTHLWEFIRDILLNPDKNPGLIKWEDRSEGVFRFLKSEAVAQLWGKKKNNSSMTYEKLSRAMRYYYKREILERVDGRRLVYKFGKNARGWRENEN
# Method in brief: as §1
# [7] = molecular target: SPI1 (Homo sapiens, UniProt P17947 1-270); settings: protein: recombinant; tags: N-terminal GST; dsDNA, one strand shown
# Method in brief: as §1
# [8] = molecular target: SPIB (Homo sapiens, UniProt Q01892 1-262); settings: protein: recombinant; tags: N-terminal GST; dsDNA, one strand shown
# Method in brief: as §1
# [9] = molecular target: T6, ELK3 (Homo sapiens, UniProt P41970 1-407); settings: protein: recombinant; tags: N-terminal GST; dsDNA, one strand shown
# T6 sequence: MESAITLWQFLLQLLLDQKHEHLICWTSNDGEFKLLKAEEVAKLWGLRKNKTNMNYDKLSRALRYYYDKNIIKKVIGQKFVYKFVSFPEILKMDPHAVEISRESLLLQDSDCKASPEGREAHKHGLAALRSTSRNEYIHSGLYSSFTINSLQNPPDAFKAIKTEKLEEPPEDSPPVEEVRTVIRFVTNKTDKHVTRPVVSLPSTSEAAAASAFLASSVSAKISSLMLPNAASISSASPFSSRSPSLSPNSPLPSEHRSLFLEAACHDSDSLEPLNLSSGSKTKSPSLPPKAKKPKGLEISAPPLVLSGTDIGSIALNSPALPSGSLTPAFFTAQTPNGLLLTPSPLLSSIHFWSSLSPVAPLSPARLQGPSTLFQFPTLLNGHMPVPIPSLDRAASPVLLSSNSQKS
# Method in brief: as §1
# [10] = molecular target: T7, FEV (Homo sapiens, UniProt Q99581 1-238); settings: protein: recombinant; tags: N-terminal GST; dsDNA, one strand shown
# T7 sequence: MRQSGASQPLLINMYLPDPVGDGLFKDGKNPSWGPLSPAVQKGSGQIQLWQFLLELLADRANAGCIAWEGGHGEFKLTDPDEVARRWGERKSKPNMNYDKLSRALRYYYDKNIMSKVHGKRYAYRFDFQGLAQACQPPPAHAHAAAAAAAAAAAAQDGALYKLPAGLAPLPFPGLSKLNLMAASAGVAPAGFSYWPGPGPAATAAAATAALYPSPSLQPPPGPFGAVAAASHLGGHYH
# Method in brief: as §1
# [11] = molecular target: ETV5 (Homo sapiens, UniProt P41161 1-510); settings: protein: recombinant; tags: N-terminal GST; dsDNA, one strand shown
# Method in brief: as §1
# [12] = molecular target: HSF1 (Homo sapiens, UniProt Q00613 1-529); settings: protein: recombinant; tags: N-terminal GST; chain copies: 3; dsDNA, one strand shown
# Method in brief: as §1
# [13] = molecular target: T8, SPIC (Homo sapiens, UniProt Q8N5J4 1-248); settings: protein: recombinant; tags: N-terminal GST; dsDNA, one strand shown
# T8 sequence: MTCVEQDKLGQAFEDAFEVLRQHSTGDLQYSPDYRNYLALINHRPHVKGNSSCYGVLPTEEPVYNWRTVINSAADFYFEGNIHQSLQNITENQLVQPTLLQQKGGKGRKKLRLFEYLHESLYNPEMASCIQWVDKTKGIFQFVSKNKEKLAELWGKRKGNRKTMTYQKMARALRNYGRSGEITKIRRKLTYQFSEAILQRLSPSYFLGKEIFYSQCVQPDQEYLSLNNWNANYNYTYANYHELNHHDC
# Method in brief: as §1
# [14] = molecular target: ELF4 (Homo sapiens, UniProt Q99607 1-663); settings: protein: recombinant; tags: N-terminal GST; dsDNA, one strand shown
# Method in brief: as §1
# [15] = molecular target: T9, ELK4 (Homo sapiens, UniProt P28324-2 1-405); settings: protein: recombinant; tags: N-terminal GST; dsDNA, one strand shown
# T9 sequence: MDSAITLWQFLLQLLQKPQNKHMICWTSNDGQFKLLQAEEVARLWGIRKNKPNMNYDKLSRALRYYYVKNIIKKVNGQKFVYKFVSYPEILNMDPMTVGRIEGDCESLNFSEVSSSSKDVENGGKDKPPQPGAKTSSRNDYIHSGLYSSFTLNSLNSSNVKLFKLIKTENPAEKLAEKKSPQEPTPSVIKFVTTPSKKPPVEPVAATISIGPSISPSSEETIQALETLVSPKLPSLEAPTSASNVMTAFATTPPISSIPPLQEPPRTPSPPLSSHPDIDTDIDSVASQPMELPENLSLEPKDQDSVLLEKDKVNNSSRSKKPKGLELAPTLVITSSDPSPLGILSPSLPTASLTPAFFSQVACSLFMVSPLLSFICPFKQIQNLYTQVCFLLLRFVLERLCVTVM
# Method in brief: as §1
# [16] = molecular target: T10, ETV2 (Homo sapiens, UniProt O00321 1-342); settings: protein: recombinant; tags: N-terminal GST; dsDNA, one strand shown
# T10 sequence: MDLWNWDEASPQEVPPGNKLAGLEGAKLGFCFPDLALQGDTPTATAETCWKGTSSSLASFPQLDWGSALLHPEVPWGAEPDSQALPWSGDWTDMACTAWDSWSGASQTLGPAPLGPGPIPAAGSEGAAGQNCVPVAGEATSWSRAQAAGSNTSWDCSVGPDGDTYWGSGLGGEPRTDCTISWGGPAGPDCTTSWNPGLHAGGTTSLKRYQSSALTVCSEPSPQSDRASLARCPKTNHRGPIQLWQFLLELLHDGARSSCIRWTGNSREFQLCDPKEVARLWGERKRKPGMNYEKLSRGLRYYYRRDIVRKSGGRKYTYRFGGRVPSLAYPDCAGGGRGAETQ
# Method in brief: as §1
# [17] = molecular target: T11, ELF3 (Homo sapiens, UniProt P78545 1-371); settings: protein: recombinant; tags: N-terminal GST; dsDNA, one strand shown
# T11 sequence: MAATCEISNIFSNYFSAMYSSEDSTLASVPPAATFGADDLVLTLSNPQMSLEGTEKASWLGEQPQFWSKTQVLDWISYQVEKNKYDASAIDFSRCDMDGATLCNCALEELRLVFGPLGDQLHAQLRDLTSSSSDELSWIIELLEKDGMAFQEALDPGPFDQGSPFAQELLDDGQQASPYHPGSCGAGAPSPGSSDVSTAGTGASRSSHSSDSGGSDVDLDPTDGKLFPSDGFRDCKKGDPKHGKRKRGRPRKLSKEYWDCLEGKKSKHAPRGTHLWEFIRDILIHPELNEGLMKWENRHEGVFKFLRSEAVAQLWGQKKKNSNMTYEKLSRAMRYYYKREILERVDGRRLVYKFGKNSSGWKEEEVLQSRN
# Method in brief: as §1
# [18] = molecular target: CRX (Homo sapiens, UniProt O43186 1-299); settings: protein: recombinant; tags: N-terminal GST; dsDNA, one strand shown
# Method in brief: as §1
# [19] = molecular target: ETV1 (Homo sapiens, UniProt P50549 1-477); settings: protein: recombinant; tags: N-terminal GST; dsDNA, one strand shown
# Method in brief: as §1
# ELF4, sequence (Q99607 whole entry): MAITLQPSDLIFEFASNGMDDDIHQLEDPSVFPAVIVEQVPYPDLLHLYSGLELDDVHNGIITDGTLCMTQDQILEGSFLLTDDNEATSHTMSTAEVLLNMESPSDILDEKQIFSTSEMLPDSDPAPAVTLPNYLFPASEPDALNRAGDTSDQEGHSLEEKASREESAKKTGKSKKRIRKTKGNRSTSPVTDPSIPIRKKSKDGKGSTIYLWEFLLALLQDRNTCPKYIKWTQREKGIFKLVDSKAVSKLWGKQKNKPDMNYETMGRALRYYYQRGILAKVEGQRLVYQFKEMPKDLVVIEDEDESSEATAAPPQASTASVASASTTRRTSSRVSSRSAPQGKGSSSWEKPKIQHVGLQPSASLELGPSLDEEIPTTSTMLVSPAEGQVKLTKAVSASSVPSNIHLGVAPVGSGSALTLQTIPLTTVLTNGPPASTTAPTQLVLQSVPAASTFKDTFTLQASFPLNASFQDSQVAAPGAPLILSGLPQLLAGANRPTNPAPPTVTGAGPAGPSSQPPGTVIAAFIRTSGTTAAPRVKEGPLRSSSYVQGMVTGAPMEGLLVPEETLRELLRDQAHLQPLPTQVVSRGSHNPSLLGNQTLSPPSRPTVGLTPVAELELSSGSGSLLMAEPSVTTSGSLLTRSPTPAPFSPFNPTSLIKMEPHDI
# CRX, sequence (O43186 whole entry): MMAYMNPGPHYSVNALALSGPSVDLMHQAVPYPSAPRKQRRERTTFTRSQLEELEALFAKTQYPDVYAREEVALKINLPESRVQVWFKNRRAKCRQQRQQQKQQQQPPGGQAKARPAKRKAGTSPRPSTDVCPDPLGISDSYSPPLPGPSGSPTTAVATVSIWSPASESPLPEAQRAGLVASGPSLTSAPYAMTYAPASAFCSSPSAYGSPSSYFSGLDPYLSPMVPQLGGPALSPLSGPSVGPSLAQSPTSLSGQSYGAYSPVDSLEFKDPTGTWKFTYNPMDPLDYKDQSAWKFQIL
# ETV5, sequence (P41161 whole entry): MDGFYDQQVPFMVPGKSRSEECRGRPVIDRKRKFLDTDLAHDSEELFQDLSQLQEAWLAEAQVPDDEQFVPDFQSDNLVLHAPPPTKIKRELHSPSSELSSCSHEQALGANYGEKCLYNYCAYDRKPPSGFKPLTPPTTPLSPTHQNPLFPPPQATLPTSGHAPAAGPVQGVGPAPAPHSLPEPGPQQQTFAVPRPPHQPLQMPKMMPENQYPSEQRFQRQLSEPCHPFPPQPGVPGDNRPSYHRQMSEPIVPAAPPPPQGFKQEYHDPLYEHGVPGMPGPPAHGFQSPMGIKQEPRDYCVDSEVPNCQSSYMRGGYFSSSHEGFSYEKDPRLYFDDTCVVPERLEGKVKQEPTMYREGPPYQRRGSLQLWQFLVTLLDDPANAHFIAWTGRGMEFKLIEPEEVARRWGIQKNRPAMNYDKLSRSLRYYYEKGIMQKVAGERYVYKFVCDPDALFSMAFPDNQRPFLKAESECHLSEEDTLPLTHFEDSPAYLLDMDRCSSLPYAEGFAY
# HSF1, sequence (Q00613 whole entry): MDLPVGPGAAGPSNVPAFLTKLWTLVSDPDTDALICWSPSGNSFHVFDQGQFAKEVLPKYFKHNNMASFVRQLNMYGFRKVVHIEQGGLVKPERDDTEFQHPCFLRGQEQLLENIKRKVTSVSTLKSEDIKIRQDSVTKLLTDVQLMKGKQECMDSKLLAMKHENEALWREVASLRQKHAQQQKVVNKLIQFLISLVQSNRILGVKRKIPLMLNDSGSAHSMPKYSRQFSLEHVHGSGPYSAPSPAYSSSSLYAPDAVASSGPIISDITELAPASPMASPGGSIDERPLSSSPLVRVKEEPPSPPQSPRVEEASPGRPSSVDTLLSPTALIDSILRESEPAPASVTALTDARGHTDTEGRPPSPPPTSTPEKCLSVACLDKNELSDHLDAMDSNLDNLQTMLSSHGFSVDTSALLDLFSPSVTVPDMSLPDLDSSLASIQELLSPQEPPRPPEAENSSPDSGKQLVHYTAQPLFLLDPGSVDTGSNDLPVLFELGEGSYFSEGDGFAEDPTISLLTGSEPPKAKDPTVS
# ETV1, sequence (P50549 whole entry): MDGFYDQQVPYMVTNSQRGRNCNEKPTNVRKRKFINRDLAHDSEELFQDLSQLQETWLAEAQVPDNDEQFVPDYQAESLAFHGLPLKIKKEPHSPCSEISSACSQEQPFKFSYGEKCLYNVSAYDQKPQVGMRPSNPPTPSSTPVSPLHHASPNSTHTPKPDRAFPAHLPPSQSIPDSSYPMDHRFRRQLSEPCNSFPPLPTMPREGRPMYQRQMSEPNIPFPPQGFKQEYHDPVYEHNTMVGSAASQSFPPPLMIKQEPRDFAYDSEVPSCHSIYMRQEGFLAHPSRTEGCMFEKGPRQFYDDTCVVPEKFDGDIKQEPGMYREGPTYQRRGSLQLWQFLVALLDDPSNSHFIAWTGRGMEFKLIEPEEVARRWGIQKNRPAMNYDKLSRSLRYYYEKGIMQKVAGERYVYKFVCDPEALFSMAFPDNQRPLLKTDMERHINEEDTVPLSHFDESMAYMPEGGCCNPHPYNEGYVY
# ELF1, sequence (P32519 whole entry): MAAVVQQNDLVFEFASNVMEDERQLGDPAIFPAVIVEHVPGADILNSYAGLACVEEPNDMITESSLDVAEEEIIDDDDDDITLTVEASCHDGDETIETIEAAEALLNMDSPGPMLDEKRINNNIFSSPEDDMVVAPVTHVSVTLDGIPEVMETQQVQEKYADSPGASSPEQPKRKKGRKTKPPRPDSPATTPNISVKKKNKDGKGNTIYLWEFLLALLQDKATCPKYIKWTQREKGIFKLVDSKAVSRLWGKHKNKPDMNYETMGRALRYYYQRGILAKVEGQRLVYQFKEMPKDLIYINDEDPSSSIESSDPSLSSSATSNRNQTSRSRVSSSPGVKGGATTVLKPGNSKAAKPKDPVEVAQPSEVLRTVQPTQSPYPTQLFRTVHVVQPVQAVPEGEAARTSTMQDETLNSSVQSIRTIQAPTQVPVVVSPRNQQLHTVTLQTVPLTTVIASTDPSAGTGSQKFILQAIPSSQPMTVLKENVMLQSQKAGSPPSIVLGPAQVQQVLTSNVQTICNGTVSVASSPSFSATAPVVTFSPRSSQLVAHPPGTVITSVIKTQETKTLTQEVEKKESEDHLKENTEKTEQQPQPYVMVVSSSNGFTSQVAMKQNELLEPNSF
# SPIB, sequence (Q01892 whole entry): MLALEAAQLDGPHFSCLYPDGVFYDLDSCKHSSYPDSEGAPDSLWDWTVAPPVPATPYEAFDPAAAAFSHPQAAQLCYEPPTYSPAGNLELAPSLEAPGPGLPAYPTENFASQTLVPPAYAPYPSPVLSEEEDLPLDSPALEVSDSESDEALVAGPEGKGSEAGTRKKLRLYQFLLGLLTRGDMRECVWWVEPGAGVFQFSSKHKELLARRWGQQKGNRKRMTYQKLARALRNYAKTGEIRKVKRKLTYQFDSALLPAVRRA
sequence,measurement,setting,value
CTGAAA,binding signal,[1],"1.16 fold enrichment (6-mer frequency, TF over GST control)"
same,binding signal,[2],"1.14 fold enrichment (6-mer frequency, TF over GST control)"
same,binding signal,[3],"1.1 fold enrichment (6-mer frequency, TF over GST control)"
same,binding signal,[4],"1.04 fold enrichment (6-mer frequency, TF over GST control)"
same,binding signal,[5],"1.19 fold enrichment (6-mer frequency, TF over GST control)"
same,binding signal,[6],"1.09 fold enrichment (6-mer frequency, TF over GST control)"
same,binding signal,[7],"1.19 fold enrichment (6-mer frequency, TF over GST control)"
same,binding signal,[8],"1.24 fold enrichment (6-mer frequency, TF over GST control)"
same,binding signal,[9],"1.03 fold enrichment (6-mer frequency, TF over GST control)"
same,binding signal,[10],"1.25 fold enrichment (6-mer frequency, TF over GST control)"
same,binding signal,[11],"1.22 fold enrichment (6-mer frequency, TF over GST control)"
same,binding signal,[12],"1.16 fold enrichment (6-mer frequency, TF over GST control)"
same,binding signal,[13],"1.35 fold enrichment (6-mer frequency, TF over GST control)"
same,binding signal,[14],"1.13 fold enrichment (6-mer frequency, TF over GST control)"
same,binding signal,[15],"1.19 fold enrichment (6-mer frequency, TF over GST control)"
same,binding signal,[16],"1.15 fold enrichment (6-mer frequency, TF over GST control)"
same,binding signal,[17],"1.28 fold enrichment (6-mer frequency, TF over GST control)"
same,binding signal,[18],"1 fold enrichment (6-mer frequency, TF over GST control)"
same,binding signal,[19],"1.1 fold enrichment (6-mer frequency, TF over GST control)"
